From PubChem BioAssay AID1159580 (chemical genetic matrix, 2015)
The whole screen tested about 5,500 compounds, of which about 2,000 (36%) were called active. Another 18% or so got no clear call; they are omitted. No stated cut-off is given here; in the data, active means normalized growth mostly below about 0.91 (no sharp cut-off); inconclusive means no clear call, values can overlap the other calls; inactive means mostly above about 0.92. Some of the results follow.

Experiment: chemical genetic growth profiling, strain panel (AID 1159580);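 further: tested at 20 µM; growth read once vehicle control cultures reached saturation at 30 °C; 1 = growth at the plate median or of vehicle wells; lower values mean less growth of the strain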
Details: growth OD

Measured: normalized growth

CC(=O)OCC(=O)[C@@]12OC3(CCCC3)O[C@@H]1CC1C3CCC4=CC(=O)C=C[C@]4(C)[C@@]3(F)[C@@H](O)C[C@@]12C (some centres not stated)
inactive: S. cerevisiae deletion strains, locus YJR075W, strain HOC1, active compounds read low 1.01 | S. cerevisiae deletion strains, locus YKL009W, strain mrt4, active compounds read low 0.967 | S. cerevisiae deletion strains, locus YKL068W, active compounds read low 0.991 | S. cerevisiae deletion strains, locus YKL085W, strain MDH1 (second series), active compounds read low 0.994 | S. cerevisiae deletion strains, locus YKL085W, strain MDH1, active compounds read low 0.994 | S. cerevisiae deletion strains, locus YKL160W, strain elf1, active compounds read low 1.01 | S. cerevisiae deletion strains, locus YKL190W, strain CNB1, active compounds read low 0.997 | S. cerevisiae deletion strains, locus YKR001C, strain vps1, active compounds read low 0.985 | S. cerevisiae deletion strains, locus YKR026C, strain gcn3, active compounds read low 1.02 | S. cerevisiae deletion strains, locus YKR091W, strain srl3, active compounds read low 1.01 | S. cerevisiae deletion strains, locus YLL001W, strain dnm1, active compounds read low 1 | S. cerevisiae deletion strains, locus YLL026W, active compounds read low 1.01 | S. cerevisiae deletion strains, locus YLL041C, strain sdh2, active compounds read low 1.02 | S. cerevisiae deletion strains, locus YLR027C, strain aat2, active compounds read low 1.01 | S. cerevisiae deletion strains, locus YLR039C, strain RIC1, active compounds read low 0.94 | S. cerevisiae deletion strains, locus YLR058C, strain SHM2, active compounds read low 1.01 | S. cerevisiae deletion strains, locus YLR102C, strain apc9, active compounds read low 0.992 | S. cerevisiae deletion strains, locus YLR113W, strain HOG1, active compounds read low 0.989 | S. cerevisiae deletion strains, locus YLR221C, strain rsa3, active compounds read low 1.01 | S. cerevisiae deletion strains, locus YLR258W, strain gsy2, active compounds read low 1.02 | S. cerevisiae deletion strains, locus YLR262C, strain YPT6 (second series), active compounds read low 1 | S. cerevisiae deletion strains, locus YLR262C, strain YPT6, active compounds read low 0.961 | S. cerevisiae deletion strains, locus YLR268W, strain sec22, active compounds read low 0.958 | S. cerevisiae deletion strains, locus YLR320W, strain mms22, active compounds read low 1.02 | S. cerevisiae deletion strains, locus YLR330W, strain CHS5, active compounds read low 1.01 | S. cerevisiae deletion strains, locus YLR342W, strain FKS1 (second series), active compounds read low 1.05 | S. cerevisiae deletion strains, locus YLR342W, strain FKS1, active compounds read low 1.02 | S. cerevisiae deletion strains, locus YLR357W, strain rsc2, active compounds read low 1.04 | S. cerevisiae deletion strains, locus YLR370C, strain arc18, active compounds read low 1.02 | S. cerevisiae deletion strains, locus YLR371W, strain rom2, active compounds read low 0.984 | S. cerevisiae deletion strains, locus YLR384C, strain iki3, active compounds read low 1.01 | S. cerevisiae deletion strains, locus YLR418C, strain cdc73, active compounds read low 0.944 | S. cerevisiae deletion strains, locus YML016C, strain PPZ1, active compounds read low 1.02 | S. cerevisiae deletion strains, locus YML032C, strain rad52, active compounds read low 0.968 | S. cerevisiae deletion strains, locus YML120C, strain ndi1, active compounds read low 1.02 | S. cerevisiae deletion strains, locus YML124C, strain tub3, active compounds read low 0.988 | S. cerevisiae deletion strains, locus YMR058W, strain fet3, active compounds read low 1.02 | S. cerevisiae deletion strains, locus YMR078C, strain ctf18, active compounds read low 1 | S. cerevisiae deletion strains, locus YMR125W, strain sto1, active compounds read low 1.03 | S. cerevisiae deletion strains, locus YMR129W, active compounds read low 1.02 | S. cerevisiae deletion strains, locus YMR205C, strain PFK2, active compounds read low 1.02 | S. cerevisiae deletion strains, locus YMR223W, strain ubp8, active compounds read low 1.01 | S. cerevisiae deletion strains, locus YMR231W, strain pep5, active compounds read low 1.01 | S. cerevisiae deletion strains, locus YMR263W, strain SAP30, active compounds read low 1.01 | S. cerevisiae deletion strains, locus YMR307W, strain GAS1, active compounds read low 1.11 | S. cerevisiae deletion strains, locus YNL067W, strain RPL9B, active compounds read low 1 | S. cerevisiae deletion strains, locus YNL071W, strain lat1, active compounds read low 1.01 | S. cerevisiae deletion strains, locus YNL128W, strain TEP1, active compounds read low 1.03 | S. cerevisiae deletion strains, locus YNL153C, strain GIM3, active compounds read low 0.996 | S. cerevisiae deletion strains, locus YNL183C, strain NPR1, active compounds read low 0.954 | S. cerevisiae deletion strains, locus YNL209W, strain ssb2, active compounds read low 1.01 | S. cerevisiae deletion strains, locus YNL233W, strain BNI4, active compounds read low 1.01 | S. cerevisiae deletion strains, locus YNL248C, strain rpa49, active compounds read low 0.978 | S. cerevisiae deletion strains, locus YNL250W, strain rad50, active compounds read low 0.994 | S. cerevisiae deletion strains, locus YNL271C, strain bni1, active compounds read low 0.984 | S. cerevisiae deletion strains, locus YNL298W, strain CLA4, active compounds read low 0.982 | S. cerevisiae deletion strains, locus YNL307C, strain MCK1, active compounds read low 0.992 | S. cerevisiae deletion strains, locus YNL322C, strain KRE1 (second series), active compounds read low 1.03 | S. cerevisiae deletion strains, locus YNL322C, strain KRE1, active compounds read low 1.01 | S. cerevisiae deletion strains, locus YNR049C, strain mso1, active compounds read low 1.03 | S. cerevisiae deletion strains, locus YNR052C, strain pop2, active compounds read low 0.99 | S. cerevisiae deletion strains, locus YOL006C, strain TOP1, active compounds read low 1.01 | S. cerevisiae deletion strains, locus YOL012C, strain htz1 0.599 | S. cerevisiae deletion strains, locus YOL147C, strain pex11, active compounds read low 1 | S. cerevisiae deletion strains, locus YOR001W, strain rrp6, active compounds read low 1.02 | S. cerevisiae deletion strains, locus YOR061W, strain CKA2, active compounds read low 1.01 | S. cerevisiae deletion strains, locus YOR069W, strain VPS5, active compounds read low 1.01 | S. cerevisiae deletion strains, locus YOR070C, strain gyp1, active compounds read low 1.02 | S. cerevisiae deletion strains, locus YOR080W, strain dia2, active compounds read low 1.04 | S. cerevisiae deletion strains, locus YOR083W, strain WHI5, active compounds read low 0.998 | S. cerevisiae deletion strains, locus YOR106W, strain vam3, active compounds read low 1.01 | S. cerevisiae deletion strains, locus YOR136W, strain idh2, active compounds read low 0.981 | S. cerevisiae deletion strains, locus YOR144C, strain elg1, active compounds read low 0.991 | S. cerevisiae deletion strains, locus YOR184W, strain ser1, active compounds read low 0.983 | S. cerevisiae deletion strains, locus YOR231W, strain MKK1, active compounds read low 0.963 | S. cerevisiae deletion strains, locus YOR265W, strain rbl2, active compounds read low 1.02 | S. cerevisiae deletion strains, locus YOR270C, strain vph1, active compounds read low 0.921 | S. cerevisiae deletion strains, locus YOR290C, strain snf2, active compounds read low 1.01 | S. cerevisiae deletion strains, locus YOR316C, strain cot1, active compounds read low 1 | S. cerevisiae deletion strains, locus YPL051W, strain arl3, active compounds read low 1.02 | S. cerevisiae deletion strains, locus YPL055C, strain LGE1, active compounds read low 1.01 | S. cerevisiae deletion strains, locus YPL078C, strain atp4, active compounds read low 1.01 | S. cerevisiae deletion strains, locus YPL106C, strain sse1, active compounds read low 1.1 | S. cerevisiae deletion strains, locus YPL240C, strain hsp82, active compounds read low 1.01 | S. cerevisiae deletion strains, locus YPL241C, strain CIN2, active compounds read low 1.01 | S. cerevisiae deletion strains, locus YPL256C, strain CLN2, active compounds read low 0.975 | S. cerevisiae deletion strains, locus YPR119W, strain clb2, active compounds read low 0.982 | S. cerevisiae deletion strains, locus YPR141C, strain kar3, active compounds read low 0.989 | S. cerevisiae deletion strains, locus YPR163C, strain tif3, active compounds read low 0.98 | S. cerevisiae deletion strains, locus YPR167C, strain met16, active compounds read low 0.999 | S. cerevisiae deletion strains, strain wtn01, active compounds read low 0.98 | S. cerevisiae strains, strain wild type, active compounds read low 1.01
